# Compounds with a hit are over-represented: about 2.4% of the library has one in this group of screens.
# GLP1R cytotox: cytotoxicity in counter-screen for GLP-1R inverse agonists | HEK293 cAMP-luciferase reporter cells, luminescence, 24 h | Potency, µM (highest dose often 38.3 µM), inactives show at the highest dose activity change, negative = inhibition, most hits filed as inhibitors | 410,000 compounds, 0.13% hits | AID 624418;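 also: loss of luciferase light is scored as toxicity; potency is read from the fitted curve at half-maximal effect; % is scaled to controls: 0 for no effect and ±100 for the full control effect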
#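 To flag toxic compounds, the library was rerun on cells for 24 hr at 37 deg C and 5% CO2. Viability-linked luminescence was captured 12 min after adding luciferase detection reagent.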
# GLP1R inv ag: acts as inverse agonist at human GLP-1 receptor; P43220; HEK293 GLP-1R CRE-luciferase, luminescence, 24 h; GLP-1R form is constitutively active; Potency, µM (titrated, usually from 38.3 µM), inactives show top-dose activity change, negative = inhibition, most hits filed as inhibitors; 410,000 compounds, 1.6% hits; AID 624417; also: potency is read from the fitted curve at half-maximal effect; % is scaled to controls: 0 for no effect and ±100 for the full control effect; nearly all actives have a fitted effect of over 55% in size
#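 Inverse agonists were sought by their lowering of basal cAMP reporter luciferase output in HEK293 cells stably carrying constitutively active human GLP-1R, after 24 h compound treatment.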
# PTHR1 ag: PTHR1 (human) receptor agonism; Q03431; HEK293 GP2 PTHR1 cells, GloSensor cAMP luminescence, 1 h; Potency, µM (series often up to 115 µM), for the others: at the top dose activation, usual class: activators; 410,000 compounds, 0.075% hits; AID 743266; also: potency is read from the fitted curve at half-maximal effect; nearly all actives have a fitted effect of over 55% in size
#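 HEK-293-derived GP2 cells expressing PTHR1 and a GloSensor cAMP reporter, 3,000/well, plated overnight, given luciferin plus IBMX (each 0.5 mM as added) for 1 h at 37 °C, then compound for 1 h at 37 °C. Luminescence was read after 15 min at room temperature.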
# GLP1R ag: agonists of human GLP-1 receptor; P43220; HEK293 GLP-1R CRE-luciferase, luminescence, 4-6 h; cells express a hypersensitive GLP-1R form; Potency, µM (titrated, usually from 45.6 µM), without a hit: top-dose activation, actives largely listed as activators; 380,000 compounds, 0.007% hits; AID 624172; also: potency is read from the fitted curve at half-maximal effect; % of control where 0% means no effect
# TRHR enhancer: allosteric enhancers of human TRH receptor | AID 493056 | 360,000 compounds, 0.66% hits | enhancement, % at 2 µM | TRHR cells, fluo-8 calcium fluorescence, EC20 TRH enhancement; in the data active = enhancement above about 30%; also: 0% is about no effect
# Target sequence (P34981 whole entry, looked up): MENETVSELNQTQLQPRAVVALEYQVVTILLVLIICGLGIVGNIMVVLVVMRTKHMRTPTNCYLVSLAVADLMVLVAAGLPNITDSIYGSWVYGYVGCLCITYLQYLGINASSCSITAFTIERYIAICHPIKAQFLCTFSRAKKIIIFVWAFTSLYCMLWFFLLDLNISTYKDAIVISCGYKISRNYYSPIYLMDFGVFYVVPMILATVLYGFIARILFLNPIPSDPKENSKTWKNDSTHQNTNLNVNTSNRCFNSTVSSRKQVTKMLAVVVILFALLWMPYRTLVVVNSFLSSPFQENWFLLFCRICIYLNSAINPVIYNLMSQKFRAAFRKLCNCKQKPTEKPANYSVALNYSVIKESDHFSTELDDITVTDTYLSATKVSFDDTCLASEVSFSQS
#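 TRHR-expressing cells loaded with fluo-8 calcium dye were read kinetically (ex 480/em 530) during compound addition, then stimulated with an EC20 of TRH (10 nM final). Enhancement of the Gq-mediated intracellular calcium response was scored.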
# TRHR ag: TRH receptor (human) agonism; activation, % at 2 µM; 360,000 compounds, 0.18% hits; AID 493084; TRHR cells, calcium flux fluo-8, FDSS agonist mode; in the data active = activation above about 30%; also: 0% is about no effect
#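 Read-out: compound-evoked intracellular calcium rise in TRHR cells, fluo-8 dye, kinetic FDSS fluorescence at 1 s/cycle following a 10-cycle baseline. Cells cultured overnight before dye loading (30 min–1.5 h, RT).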
# The depositor's hits bear a star; i = inactive; u = inconclusive; x = no result given; [ ] = remark or other dose. Unless noted, calls follow the shape of the dose curve; as a rule, active = well fitted curve in the direction sought with a large enough effect; inconclusive = small, poorly fitted or top-dose-only effect, or another doubt; inactive = no such curve, though single readings can be large; an effect the other way counts as inactive or inconclusive.
SMILES,GLP1R cytotox,GLP1R inv ag,PTHR1 ag,GLP1R ag,TRHR enhancer,TRHR ag
COCCCNC(=O)Cn1cnc2sc(C)c(S(=O)(=O)N3CCN(c4ccccc4OC)CC3)c2c1=O,-8%,12%,-21%,1%,5,0
C/C(CC(=O)Nc1ccc(C)c(Cl)c1)=N\NC(=O)c1cccc(O)c1,-11%,u,i,-11%,32*,0
Cc1ccc(C(=O)N2CCNC(=O)C2CC(=O)Nc2ccc(F)cc2)cc1C (configuration not stated),-2%,13%,i,9%,-3,-1
CC(C)CN1CCN(Cc2ccc3ncccc3c2)CC1CCO (configuration not stated),5%,-8%,-5%,1%,-9,0
O=[N+]([O-])c1cccnc1Oc1cc(Cl)c(Cl)cc1Cl,2%,u,-37%,6%,x,x
O=C1C2CCCN2C(=O)N1CCCN1CCN(c2cccc(Cl)c2)CC1 (configuration not stated),-6%,-27%,i,-1%,-5,0
Cc1ccc(NC(=O)N2C3CCCC2CC(NC(=O)C2CC2)C3)cc1 (configuration not stated),14%,8%,i,4%,30*,0
CC(Oc1ccc(-c2ccccc2)c(F)c1)c1ccn(S(=O)(=O)c2ccc(Br)cc2)n1 (configuration not stated),-5%,7.1µM*,-22%,-2%,x,x
OCCC1CN(Cc2cc(F)ccc2-n2cccn2)CCN1C1CCCC1 (configuration not stated),-16%,-7%,-16%,3%,-1,0
Nc1ccc2c3c(cccc13)C(=O)N(c1ccccc1)C2=O,145%,8%,i,16%,1,-1
CCn1c2ccccc2c2cc(/C=N/n3c(-c4cc(C)[nH]n4)n[nH]c3=S)ccc21,-23%,2.5µM*,i,17%,-4,-1
CCCC(=O)Nc1ccc(C(=O)NCCc2ccc(F)cc2)cc1,3%,-10%,i,-3%,34*,0
O=C(N/N=C/c1ccc(OC(=O)c2ccccc2Cl)cc1)c1cc(O)cc(O)c1,11%,u,i,-35%,2,1
COc1ccc(N(CC(=O)Nc2ccc3c(c2)OCO3)S(=O)(=O)c2ccc(C)cc2)cc1OC,-12%,-6%,i,32%,7,0
Cc1ccc(C(=O)N/N=C/c2c(O)ccc3ccccc23)cn1,58%,u,-45%,17%,2,29
Cc1ccccc1OCCC(=O)Nc1ccc(S(=O)(=O)N(C)C2CCN(C)CC2)cc1,-2%,u,i,5%,4,0
O=C(O)c1ccccc1-c1ccc(/C=C/c2cc(C(F)(F)F)[nH]c(=O)n2)o1,i,14%,i,-1%,-4,33*
CC(=O)c1cccc(N2C(=NC(=O)CCc3ccccc3)SC3CS(=O)(=O)CC32)c1 (configuration not stated),-5%,3%,10%,-6%,-9,0
CCN(CC(=O)Nc1cc(S(=O)(=O)N2CCCCC2)ccc1C)Cc1ccccc1,2%,6.3µM*,-11%,5%,-12,1
CCCN(CC1CC1)C(=O)COC(=O)c1oc2ccc(OCC)cc2c1C,0%,u,i,1%,16,0
Oc1ccccc1/C=N/NC(=S)NC1CC2CC1C1C=CCC21 (configuration not stated),4.5µM*,u,-50%,-2%,5,0
O=C(Nc1ccc(OC(F)(F)F)cc1)N1CCc2nc(NCc3cccc(Oc4ccccc4)c3)ncc2C1,-17%,-63%,-91%,8%,x,x
CC(=O)N1CCN(Cc2ccc(Br)s2)CC1,3%,0%,i,-3%,30*,0
Cc1ccccc1C(=O)Nc1cccc(OCc2cc(=O)n3c4c(sc3n2)CCCC4)c1,1%,-1%,-75%,1%,32*,-1
COc1ccc(C2=Nn3c(nnc3-c3ccncc3)SC2)cc1OC,4%,0%,i,u,8,0
SMILES,GLP1R cytotox,GLP1R inv ag,PTHR1 ag,GLP1R ag,TRHR enhancer,TRHR ag
Cc1ccc(NS(=O)(=O)c2ccc(OCC(=O)Nc3cccc([N+](=O)[O-])c3)c(C)c2)cc1,-23%,10µM*,-23%,-1%,-9,0
COc1cc2c(cc1OC)C(COc1ccccc1OC)N(C(=O)C(C)C)CC2 (configuration not stated),14%,17%,-7%,11%,-4,-1
CCOc1cc(CNCCSc2nnnn2C)cc(Br)c1OCc1ccccc1,-25%,5.6µM*,-25%[57.5 µM],6%,3,-1
CCc1ccc(OCC(=O)NC2CCCCC2)c(Br)c1,13%,u,-30%,17%,3,4
CN(CCOc1ccc(Cl)cc1)C(=O)c1ccc2c(=O)n3c(nc2c1)CCC3,11%,0%,i,-3%,3,-1
CCOc1cc(N(CC)CC)ccc1/C=C(/C#N)c1nc2ccccc2[nH]1,-16%,u,-4%[57.5 µM],19%,12,41*
COc1ccc(OCc2cc(C(=O)NCCc3ccccc3)no2)c(Cl)c1,-24%,4.5µM*,-6%,10%,3,1
Cc1cccc(C(=O)NNC(=O)c2c(O)c3ccccc3n(C)c2=O)c1,10%,12%,i,1%,37*,-1
CCc1nc2nc(C)cc(Nc3cccc(C)c3C)n2n1,3%,6%,-56%,x,1,-1
COc1ccc(Nc2nnc(-c3cc4c(ccc5ccccc54)oc3=O)s2)cc1,4%,13%,i,x,4,1
Cn1cc(S(=O)(=O)c2ccc(Cl)cc2)c(=O)c2cc(F)c(N3CCCCCC3)cc21,3%,6%,-19%,x,35*,1
